Screening data from PubChem BioAssay.
DT40 TDP1 CPT – growth inhibition of DT40 Tdp1-/-;hTDP1 cells with camptothecin (screen for TDP1 inhibitors) | chicken DT40 Tdp1-/-;hTDP1 cells + 20 nM CPT, ATP luminescence, 48 h | Potency, µM (top dose mostly 46.2 µM), for inactives: at the top dose activity change, negative = growth inhibition, most hits filed as inhibitors | 12% of 420,000 active | AID 686979; note: potency is the fitted concentration of half-maximal effect; % is set by controls: 0 for no effect and ±100 for the full control effect; nearly all actives have a fitted effect of over 55% in size
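Cell growth measured by CellTiter-Glo luminescence after a minimum 48 h, 37 C compound exposure with 20 nM CPT in Tdp1-knockout DT40 cells stably expressing hTDP1, seeded 400/well; qHTS titration format.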
ClpP mod – qHTS Assay for Activators of ClpP. 1.9% of 340,000 active. AID 651965, 2013. purified B. subtilis ClpP, FRET peptide cleavage, 20 min. Potency, µM (highest dose often 57.5 µM), for inactives: top-dose activity change, negative = active; active = well fitted falling curve with a large enough effect; inconclusive = small, poorly fitted or top-dose-only effect; inactive = no such curve, though single readings can be large or run the other way; note: potency is the fitted concentration of half-maximal effect; the source files actives as falling curves though it sought activators and does not explain the sign; nearly all actives have a fitted effect of over 65% in size
Target sequence (P80244 whole entry, looked up): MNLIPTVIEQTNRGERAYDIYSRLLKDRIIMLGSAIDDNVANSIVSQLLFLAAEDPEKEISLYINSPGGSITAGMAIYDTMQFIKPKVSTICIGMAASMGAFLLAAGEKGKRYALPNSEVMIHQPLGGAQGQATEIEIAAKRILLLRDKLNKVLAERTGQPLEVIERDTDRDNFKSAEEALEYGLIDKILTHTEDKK
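Buffer: 100 mM Tris/HCl pH8, 100 mM KCl, 0.05% low protease BSA, 2.5% glycerol, 0.01% Tween-20. ClpP 10 microg/mL final; 20 min RT; delta FRET normalized to ADEP and DMSO controls.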
D3 ag – activates the human D3 dopamine receptor; D3R DiscoveRx beta-arrestin cells, luminescence, 90 min; P35462; 0.58% of 410,000 active; AID 652048; max activation, %; in the data active = max activation above about 30%; note: 0% is about no effect
Target sequence (P35462 whole entry, looked up): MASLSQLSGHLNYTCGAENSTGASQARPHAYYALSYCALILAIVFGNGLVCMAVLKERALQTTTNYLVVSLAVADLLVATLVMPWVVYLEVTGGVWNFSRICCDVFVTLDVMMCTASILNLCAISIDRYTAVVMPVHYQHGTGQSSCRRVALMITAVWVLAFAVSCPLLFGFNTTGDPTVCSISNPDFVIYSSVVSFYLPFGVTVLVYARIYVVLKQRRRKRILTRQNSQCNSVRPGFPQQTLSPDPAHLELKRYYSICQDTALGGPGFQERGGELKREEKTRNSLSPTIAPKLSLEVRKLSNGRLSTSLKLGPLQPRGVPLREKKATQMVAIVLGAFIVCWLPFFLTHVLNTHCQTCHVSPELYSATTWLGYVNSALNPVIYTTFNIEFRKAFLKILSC
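Agonist-mode cell screen: cells plated at 1500/well and incubated overnight at 37 °C, then exposed to library compounds for 90 min at 37 °C. Detection reagent was added for 30–60 min at room temperature, and luminescence was read.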
DRD3 antagonist – D3 dopamine receptor (human) antagonism | 2.5% of 360,000 active | D3R cells, DiscoveRx beta-arrestin luminescence, antagonist mode; active compounds read low | max response, negative = inhibition, %; in the data active = max response below about -50%; inconclusive = no clear call, values can overlap the other calls; note: % is set by controls: 0 for no effect and ±100 for the full control effect
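Cells expressing the human receptor were seeded at 1500 cells/well, incubated overnight at 37 degrees C in 5% CO2, then exposed to library compounds with dopamine controls for 90 minutes at 37 degrees C before luminescent detection.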
TDP1 cell noCPT – qHTS for Inhibitors of human tyrosyl-DNA phosphodiesterase 1 (TDP1): qHTS in cells in absence of CPT; DT40 Tdp1-/- hTDP1 cells, no CPT, ATP luminescence, 48 h; Potency, µM (highest dose often 46.2 µM), without a hit: at the top dose activity change, negative = growth inhibition, most hits filed as inhibitors; 15% of 420,000 active; note: potency is the fitted concentration of half-maximal effect; % is set by controls: 0 for no effect and ±100 for the full control effect; nearly all actives have a fitted effect of over 55% in size
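No-CPT arm: Tdp1-/-;hTDP1 DT40 cells (400/well) plus compounds, incubated ≥48 hr at 37 °C. Readout CellTiter-Glo luminescence.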
IL1B secr inh – blocks inflammasome-driven IL-1 beta release; 4.7% of 360,000 active; THP-1 LPS/ATP IL-1B secretion, AlphaLISA, 16 h; active compounds read low; AID 743279; activity change, % at 57.5 µM; in the data active = activity change below about -50%; inconclusive = mostly about -30% to -49%; note: % is set by controls: 0 for no effect and ±100 for the full control effect
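Secreted IL-1B measured by AlphaLISA bead assay after 16 h compound exposure of THP-1 cells; compounds (final up to 57.5 uM) added 1 h before LPS (250 ng/mL) and ATP (1.25 mM) stimulation; lower signal means less secretion.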
An asterisk follows results filed as active; i = inactive; ? = inconclusive; · = no result shown; [ ] = remark or other dose. Rows were chosen to be rich in hits. Some 21% of all compounds tested hit in one or more screens of this group. Unless noted, calls come from the whole dose curve; as a rule, active = well fitted inhibition curve with a large enough effect; inconclusive = small, poorly fitted or top-dose-only effect; inactive = flat fitted curve, though single readings scatter.

SMILES	DT40 TDP1 CPT	ClpP mod	D3 ag	DRD3 antagonist	TDP1 cell noCPT	IL1B secr inh
CCOc1ccc(NC(=O)c2ccccc2OCC(=O)c2ccccc2)cc1	23µM*	-2%	0	16	16µM*	-10
O=C(CSc1ccc(Cl)cc1)N1N=CCC1c1ccccc1 (stereo not drawn)	?	-3%	-11	3	?	-63*
C=C(C)c1sc(-c2ccc(Cl)cc2)nc1C	-1%	?	12	-7	-26%	25
Cc1ccc(NC(=O)Cc2ccsc2)cc1Cl	?	-1%	2	22	-29%	-8
N#C/C(=C(/O)CN1CCOCC1)c1nc2ccccc2s1	8%	?	5	-25	-28%	2
Cc1ccccc1-c1nc2ccccc2c(=O)o1	?	-1%	5	?	16µM*	56
CCOc1ccc(/C=C/c2nc(C#N)c(NCCc3ccccc3)o2)cc1	1.3µM*	5%	-4	·	1.2µM*	·
Cc1c(C(=O)Nc2c(F)cc(F)cc2Br)sc2ncn(CC(=O)N3CCCC3)c(=O)c12	4%	-3%	0	-7	16%	27
CCOC(=O)c1[nH]c2ccccc2c1NC(=S)Nc1cccc(C)c1	-17%	-28%	-9	-53*	-16%	-16
COc1ccc2[nH]c3c(c2c1)CCN1C(=O)N([C@@H](C)C(=O)NC2CC2)C(=O)[C@]31C	-26%	-7%	-23	0	?	10
COc1ccc(N2CCN(C(=O)c3sc4nc5n(c(=O)c4c3C)CCC5)CC2)cc1	?	2%	2	·	23µM*	·
CSCC(CO)NS(=O)(=O)c1ccc(C)cc1 (stereo not drawn)	2%	·	2	-22	-9%	12
Fc1ccc(NC(=S)Nc2cccc3ccccc23)cc1F	?	3%	2	-15	16µM*	2
CCOc1ccc(C(=O)NCC(=O)N2CCN(C/C=C/c3ccccc3)CC2)cc1OCC	?	-3%	2	-4	16µM*	4
Clc1ccc(NNc2ccnc3cc(Cl)ccc23)cc1	?	3%	-8	?	?	-30
Cc1ccc(C(=O)O/N=C(\N)Cc2cccs2)c(Cl)c1	?	1%	-6	-17	-16%	?
Cc1ccc(CNC(=O)C(C)n2nc(C)n3c(cc4sccc43)c2=O)cc1 (stereo not drawn)	-24%	-19%	3	·	-29%	·
CCN1CCN(C(=O)c2cnn(-c3cccc(Cl)c3)c2C2CCN(C(=O)OC(C)(C)C)CC2)CC1	-23%	-1%	-15	·	?	·
O=C(N/N=C/c1c[nH]c2ccccc12)c1cc(-c2ccc(-c3ccccc3)cc2)n[nH]1	?	-20%	35*	16	?	78
Cc1ncc2c(c1CNC(=O)c1ccc3c(c1)OCO3)CCN(C(=O)c1csc3c1CCCC3)C2	-4%[9.04 µM]	·	·	·	-13%	·
COc1ccc2occ(C(=O)c3coc4ccc(O)c(CN(C)C)c34)c2c1	16µM*	-1%	8	36	?	-2
COc1cccc(N2CC(NC(=O)C3CCCCC3)CC2=O)c1 (stereo not drawn)	-29%	-1%	-16	·	-2%	·
Cc1ccc(-n2ncc3c(N4CCCCC4)ncnc32)cc1Cl	-19%	0%	-8	·	?	·
CC1CCCN(c2nc3c(c(=O)n(C)c(=O)n3C)n2CCSc2nc3ccccc3o2)C1 (stereo not drawn)	23µM*	0%	-71	17	21µM*	16
COCCn1c(C)cc(C(=O)COC(=O)c2ccc([N+](=O)[O-])o2)c1C	?	1%	1	-9	-7%	-18
SMILES	DT40 TDP1 CPT	ClpP mod	D3 ag	DRD3 antagonist	TDP1 cell noCPT	IL1B secr inh
CC(NC(=O)Oc1cccc2ccccc12)c1ccccc1 (stereo not drawn)	?	·	-8	3	26µM*	20
CCn1cc(S(=O)(=O)c2cc(C)cc(C)c2)c(=O)c2cc(F)c(N3CCC(C)CC3)cc21	-101%	-26%	-2	·	?	·
COCCCNC(=O)C[C@@H]1C[C@@]2(C(=O)OC)CCCCC=C2N(Cc2ccc(Cl)cc2Cl)C1=O	?	0%	4	20	16µM*	-5
O=C(Nc1ccccc1)c1cc(S(=O)(=O)Nc2cccnc2)ccc1Cl	-6%	0%	2	-2	-17%	17
COCCNC(=O)C1CCN(Cc2cc3ccccc3n2Cc2ccc(C)cc2)CC1	16µM*	-1%	-3	·	21µM*	·
CCCCc1ccc(NC(=O)COC(=O)c2ccc3ncsc3c2)cc1	-6%	-2%	1	2	-17%	13
COc1ccccc1NC(=O)N1CCN(c2ccc3nncn3n2)CC1	-4%	-2%	2	2	-4%	9
COCCNC(=O)c1sc2nc(-c3ccccc3)cn2c1C	-2%	-4%	-5	-14	-5%	9
Cc1cccc(CNC(=O)c2sc(=O)n(Cc3c(C)cccc3C)c2C)c1	?	-6%	-10	-90*	23µM*	-17
CCCn1c(=O)c2sccc2n2c(CCCC(=O)N3CCN(c4ccccc4)CC3)nnc12	?	-3%	2	·	16µM*	·
COc1ccc(-c2cc(-c3ccccc3)nc(-c3ccc4c(c3)NC(=O)CO4)c2)cc1	?	25µM*	11	21	?	-29
COC(=O)c1ccc(OCC2c3cc(OC)c(OC)cc3CCN2C(=O)c2ccccc2F)cc1 (stereo not drawn)	?	-1%	7	·	18µM*	·
O=C(Cc1ccc(S(=O)(=O)N2CCOCC2)s1)N1CCN(S(=O)(=O)c2cccc(F)c2)CC1	?	-1%	0	-4	-10%	-9
CCN(CC)c1ccc(C(=O)NNC(=O)CCl)cc1	16µM*	·	-35	-126*	?	?
Cc1ccccc1OCC(O)Cn1c(SC(C)C)nc2c1c(=O)[nH]c(=O)n2C (stereo not drawn)	?	0%	0	14	?	17
